Test results: PubChem BioAssay (NCI)
Compounds without any hit were thinned out: in the full panel of roughly 83,000, 20% have a hit.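 Method: cells in 96-well plates; compound added at one concentration; 48 h incubation; percent growth measured; values under 10 scored active.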 Calls of active or inactive are those of the source.

How the values were obtained:
Experiment in all cases: NCI-60 one-dose screen, 48 h (100 = growth as untreated, 0 = no growth, -100 = all killed)
Conditions in all cases: 10 µM
[1] = tested on: BT-549 breast
[2] = tested on: MDA-MB-435 melanoma
[3] = tested on: SW-620 colon
[4] = tested on: MCF7 breast
[5] = tested on: HCT-116 colon
[6] = tested on: HCC-2998 colon
[7] = tested on: KM12 colon

Measured: growth

CCN(CC)CCCOCCCNc1cc(OC)cc2cccnc12
inactive: [1] 103% | [2] 112% | [3] 99.9% | [5] 94.5% | [6] 83.9% | [7] 102%
active: [4] -3.69%

CCN(CC)CCC(CNc1c(C)cnc2cc(Cl)ccc12)c1ccc(Cl)cc1 (centres undefined)
active: [2] -7.89%
inactive: [1] 67.7% | [3] 51.2% | [4] 39.7% | [5] 23% | [6] 26.7% | [7] 79.8%

COc1ccc(N2C(=O)C3c4[nH]c5ccc(OCc6ccccc6)cc5c4C4CCC(C(C)C)CC4C3C2=O)cc1 (centres undefined)
inactive: [1] 104% | [2] 104% | [3] 87.9% | [4] 95.2% | [5] 109% | [6] 116% | [7] 105%

O=C1NC(=O)N(Cc2ccccc2)CC1Br (centres undefined)
inactive: [1] 94.5% | [2] 62.9% | [3] 51.7% | [4] 56.6% | [5] 28.1% | [6] 95.4% | [7] 106%

CC1=C(N2CCOCC2)C(N2CCOCC2)=C(C)C(=O)C1=O
inactive: [1] 110% | [2] 103% | [3] 105% | [4] 92.5% | [5] 108% | [6] 109% | [7] 105%

O=C1Nc2ccc(Cl)cc2/C1=C\c1c(-c2ccc(Cl)cc2)nc2sc(C3CC3)nn12
inactive: [1] 65.3% | [2] 77% | [3] 80.8% | [4] 60.7% | [5] 41.4% | [6] 83.7% | [7] 82.7%

O=C(Nc1cccc(Br)c1)c1cc(=O)[nH]c2ccccc12
inactive: [1] 82.1% | [2] 101% | [3] 102% | [4] 84% | [5] 109% | [6] 104% | [7] 101%

COc1ccc2c(c1)C(=O)c1c-2c(OCCN(C)C)nc2ccccc12
inactive: [1] 85.4% | [2] 33.3% | [5] 10.4% | [6] 44.9% | [7] 23.1%
active: [3] -7.66% | [4] 6.19%

COc1ccccc1CNCCCN1C(=O)c2ccc3c4c(ccc(c24)C1=O)C(=O)N(CCCN)C3=O
active: [1] -43.4% | [2] -88.3% | [3] -69.8% | [4] -29.4% | [5] -4.19% | [6] -56.8% | [7] 4.38%

O=C(N/N=C\c1cc(Cl)ccc1[N+](=O)[O-])c1ccco1
inactive: [1] 101% | [2] 100% | [3] 102% | [4] 57% | [5] 113% | [6] 103% | [7] 102%

COc1cc(Nc2ccnc(NCCCNc3ccnc4cc(Cl)ccc34)n2)cc(OC)c1
inactive: [1] 19.7% | [7] 47.1%
active: [2] -81.9% | [3] -43.3% | [4] 3.36% | [5] -53.6% | [6] -65%

COc1ccc(NC(=O)Cc2nc3nc4sc(C)c(C)c4c(=O)n3[nH]2)cc1
inactive: [1] 103% | [2] 105% | [3] 104% | [4] 96% | [5] 101% | [6] 98.1% | [7] 104%

COc1ccc(OC)c(/C=C/c2nnc(Nc3ccc(Cl)cc3)o2)c1
inactive: [1] 97.4% | [2] 69.8% | [3] 66.7% | [4] 74.5% | [5] 21.9% | [6] 55.4% | [7] 86.5%

CCN(CC)CCNc1ccc(CO)c2oc3cc(Cl)ccc3c(=O)c12
inactive: [1] 94.9% | [2] 78.4% | [3] 71.3% | [4] 64.5% | [5] 58.6% | [6] 88.3% | [7] 98.6%

N#CCCN(NC(=O)OCc1ccccc1)C(=O)OCc1ccccc1
inactive: [1] 109% | [2] 105% | [3] 102% | [4] 107% | [5] 95.4% | [6] 106% | [7] 109%

N#Cc1ncc(-c2ccc(C(F)(F)F)cc2)c(NCc2cc(C(F)(F)F)cc(C(F)(F)F)c2)n1
active: [4] 8.58% | [5] 7.85%
inactive: [1] 21.8% | [2] 12.2% | [3] 14.5% | [6] 45% | [7] 10.2%

COc1ccc(-c2nnc(-c3c(-c4ccccc4)nc4ncccn34)o2)cc1OC
inactive: [1] 88.6% | [2] 117% | [3] 109% | [4] 102% | [5] 103% | [6] 106% | [7] 100%

Fc1cc(C(F)(F)F)ccc1-c1cncnc1NC1CCCCCC1
inactive: [1] 96% | [2] 104% | [3] 101% | [4] 92.3% | [5] 95.8% | [6] 107% | [7] 107%

CC/C(=N\N=C(/CC)c1ccc(Br)cc1)c1ccc(Br)cc1
inactive: [1] 91.1% | [2] 106% | [3] 102% | [4] 90.9% | [5] 78.1% | [6] 99.4% | [7] 99.5%

O=C(Nc1cccc(-n2cc(-c3ccncc3)c(-c3ccc(O)c(Cl)c3)n2)c1)c1cccc(C(F)(F)F)c1
inactive: [1] 43.9% | [2] 33.7% | [3] 26.1% | [4] 13.9% | [5] 21.7% | [6] 25.7% | [7] 20.2%

COC(=O)C(C(C[N+](=O)[O-])c1ccccc1)=P(c1ccccc1)(c1ccccc1)c1ccccc1 (centres undefined)
inactive: [1] 93% | [2] 49.5% | [3] 69.8% | [4] 30.2% | [6] 101% | [7] 88.3%
active: [5] 4.02%

Cc1cc(Nc2ccc(Cl)cc2)nc(NCCCNc2ccnc3cc(Cl)ccc23)n1
active: [1] -86.7% | [2] -88.6% | [3] -67.4% | [4] -100% | [5] -97.4% | [6] -88.9% | [7] -33.4%
